# An excerpt weighted towards active compounds, which were near 7.9% of everything screened.
# MARV entry inh: blocks Marburg virus binding to or entry into cells. Marburg virus pseudotyped entry inhibition, cell reporter. Potency, µM (top dose mostly 37.8 µM), inactives show at the top dose activity change, negative = inhibition, actives largely listed as inhibitors. hit rate 1.8% among 300,000. AID 540276; calls by dose curve; tested in HEK293 cells; further: potency means the concentration at half of the fitted maximal effect
# HCV inh: inhibitors of hepatitis C virus infection. Potency, µM (highest dose often 41.8 µM), without a hit: at the highest dose activity change, negative = inhibition, actives largely listed as inhibitors. hit rate 3.4% among 340,000. Huh7.5.1 HCVcc-Cre infection, luciferase reporter, 44 h; active means well fitted inhibition curve with a large enough effect; inconclusive means small, poorly fitted or top-dose-only effect, or another doubt; inactive means no such curve, though single readings can be large or run the other way; further: potency means the concentration at half of the fitted maximal effect
#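 Reporter virus HCVcc-Cre (~0.5 moi) infects cells exposed to compound; seeding density 1,000 cells/well with 4 h settling beforehand. Luminescence, 15 sec read, taken 44 h post-infection following a 15 min RT substrate incubation.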
# HCMV inh: inhibitors of human cytomegalovirus | HFF cells, HCMV-luciferase reporter, 72 h; active compounds read low | activity change, negative = inhibition, % at 57.5 µM | hit rate 4.5% among 410,000; in the data active means activity change below about -60%; inconclusive means no clear call, values can overlap the other calls; inactive means above about -39%
#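 After 16 h attachment at 37C, HFF cells received test compound and HCMV-luciferase (1 PFU/cell); reporter luminescence read 72 h later, data normalized against buffer-only and known inhibitor Salinomycin.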
# FMDV antiviral: blocks foot and mouth disease virus. FMDV antiviral cell-based qHTS. Potency, µM (doses to about 57.9 µM), without a hit: at the top dose activity change, negative = inhibition, most hits filed as inhibitors. hit rate 1.2% among 410,000. AID 1159524; calls by dose curve; tested in HEK293T cells; further: read-out not given here; potency means the concentration at half of the fitted maximal effect; nearly all actives have a fitted effect of over 45% in size
# Lassa entry inh: blocks Lassa virus binding to or entry into cells; Lassa virus pseudotype entry inhibition, cell reporter; Potency, µM (top dose mostly 37.9 µM), for inactives: top-dose activity change, negative = inhibition, usual class: inhibitors; hit rate 1.2% among 300,000; AID 540256; calls by dose curve; tested in HEK293 cells; further: potency means the concentration at half of the fitted maximal effect; nearly all actives have a fitted effect of over 50% in size
# Numbers without * were called inactive; u = inconclusive; x = not tested or not shown; [ ] = dose if it differs, or a comment. On the % scale 0 is the no-effect control and ±100 the full control effect.
SMILES,MARV entry inh,HCV inh,HCMV inh,FMDV antiviral,Lassa entry inh
c1ccc(Cn2ncc3c(N4CCN(C(c5ccccc5)c5ccccc5)CC4)ncnc32)cc1,u,u,-22.7,u,u
CCOC(=O)N1CCN(C(=S)NC(=O)c2ccc(F)c(F)c2)CC1,-1.7%[46.1 µM],25.8%,-89.1*,29.6%,-9.8%
CCO[C@@H]1OC(C(=O)NCc2nc3ccccc3[nH]2)=C[C@H](C2CC2)[C@H]1CCCO,x,u,0.4,-17.1%,x
CC(C)NC(=O)N(C)C[C@H]1Oc2ccc(NC(=O)C3CCCCC3)cc2C(=O)N([C@H](C)CO)C[C@@H]1C,x,7.1%,49.5,7.4%,x
COc1cccc2cc(/C(=N/O)c3ccc(Br)cc3)oc12,-29.4%,-28.9%,-65.9*,-19.0%,-22.4%
CC1CN(CCC(=O)NC(c2cccnc2)C(F)(F)F)Cc2cc(Cl)ccc2O1 (centres undefined),x,x,x,-7.0%,x
Cc1ccc(-n2c(=O)[nH]c3sc4c(c3c2=O)CCNC4)cc1C,u,x,0.6,-4.5%,28.8%[46.1 µM]
CC(C)n1c(SCC(=O)Nc2nc3c(s2)CCCC3)nc2c1c(=O)n(C)c(=O)n2C,u,-3.4%,-60.2*,25.1µM*,u
COc1ccc(-c2c([C@H]3[C@@H]4C=CCC[C@@]4(C)C(=O)N3Cc3ccccc3)ccc3ccccc23)cc1OC,x,-13.2%[8.37 µM],-60.3*,u,x
O=C(Nc1ccc(Cl)cc1)N1CCc2ccccc2C1,u,-21.2%,70.3,66.4%,16.3%
CC1(C(=O)NCCc2c[nH]c3ccccc23)CCN1CC1CCCCC1 (centres undefined),x,x,-63.6*,-22.2%,x
CCn1c(N)c(C(=O)NCCOC)sc1=S,0.4%,11.3%,30.9,-4.8%,-10.3%
CN(C)S(=O)(=O)c1ccc(NC(=O)c2ccc(Br)o2)cc1,0.8%,13.7%,x,13.9%,u
O=C(c1cnccn1)N1CC(=O)N2[C@@H](CO)[C@H](c3ccc(Br)cc3)[C@@H]2C1,x,x,-22.9,x,x
COc1ccc(CCN2C(=O)CC(Cc3ccc(C)cc3)C2=O)cc1OC (centres undefined),8.8%[46.1 µM],-1.2%,-63.9*,-13.2%,1.8%
CCCN1C(=O)c2ccccc2NC1c1cc(OC)c(OC)c(OC)c1 (centres undefined),-12.9%,14.8%,22.9,-6.4%,-20.8%
CCC(=O)N1c2ccccc2CC1C(=O)NCc1ccccc1Cl (centres undefined),x,x,-0.1,-7.0%,0.8%[46.1 µM]
Cc1cc2c(cc1NS(=O)(=O)c1cccc(C#N)c1)n(C)c(=O)c(=O)n2C,x,x,22.4,1.6%,0.8%[46.1 µM]
O=c1[nH]c2cc3c(cc2cc1C(c1nnnn1C1CCCCC1)N1CCSCC1)OCCO3 (centres undefined),u,9.7%,-106.8*,24.0%,u
Oc1ccccc1CN1CCCN(Cc2ccccc2O)C1,1.46µM*,8.91µM*,15.9,2.9%,7.3µM*
Cn1c(N/N=C/c2cccs2)nc2c1c(=O)n(Cc1ccccc1)c(=O)n2C,u,u,34.2,u,1.0%
CCCCn1nnnc1C(CCSC)N1CCC(n2c(=O)[nH]c3ccccc32)CC1 (centres undefined),x,x,-22.2,-12.7%,x
COc1ccccc1CNc1nc(NCc2ccccc2SC)c2sccc2n1,x,x,-77.4*,u,x
CC(C)CC(=O)Nc1ccc2c(c1)oc1ccccc12,u,22.4µM*,104.9,61.8%,u
Cc1c(NC(=O)c2ccccc2)cc(C(C)C)c(O)c1S(=O)(=O)c1ccc(Cl)cc1,x,x,29.7,28.4%,-22.4%[46.1 µM]
SMILES,MARV entry inh,HCV inh,HCMV inh,FMDV antiviral,Lassa entry inh
CSc1cccc(NC(=O)C2CCCN(c3ncnc4c3nc3n4CCCCC3)C2)c1 (centres undefined),x,22.4µM*,u,u,x
NC(=O)CC(NC(=O)Cc1cccc2ccccc12)c1ccc(NCCc2ccccc2F)c([N+](=O)[O-])c1 (centres undefined),x,13.9%,-80.8*,-7.1%,x
COc1ccc(CN2CCOc3c(cc(-c4cccc(OC)n4)cc3OC)C2)c(O)c1,x,x,x,-1.7%,x
Cc1cccc(-c2nc(S(=O)(=O)c3ccc(F)cc3)c(N3CCN(c4ccccc4)CC3)o2)c1,-0.4%[46.1 µM],x,-9.0,-11.4%,u
CCOc1ccc2oc(C(=O)NC3CC(C)(C)NC(C)(C)C3)c(C)c2c1,u,12.6µM*,-4.2,-4.9%,-13.2%
CC(/C=N/NC(=O)Cn1cnc2ccccc21)=C\c1ccccc1,-13.8%,-5.2%,-70.0*,-8.2%,u
CNC(=O)C1CCC(Cn2c(=O)c3sccc3n(CC(=O)N3CCCC3)c2=O)CC1 (centres undefined),x,x,-12.3,-1.1%,-4.7%[46.1 µM]
CCOC(=O)Cc1ccc(Nc2nc(NCc3ccccc3)nc3ccsc23)cc1,x,x,23.5,28.2µM*,x
CC(=O)Nc1ccc(NC(=O)C2=COC3=NC(=O)N(Cc4ccccc4C)CCN23)cc1,x,x,-34.8,x,x
CCN(Cc1ccccc1)Cc1c(O)ccc2c(=O)c(-c3ccccc3Cl)coc12,5.5%[46.1 µM],x,-1.6,-6.8%,-5.9%[46.1 µM]
CCC(C)NC(=O)C1CCN(S(=O)(=O)c2ccc3c(ccn3CC)c2)CC1 (centres undefined),x,x,8.0,0.0%,17.9%[46.1 µM]
O=C(CSc1n[nH]c(-c2ccccc2)n1)NCCCc1ccccc1,x,x,-9.1,-24.0%,-3.7%[46.1 µM]
c1ccc(-c2cnc(CSc3ncnc4sccc34)o2)cc1,-11.2%,11.2µM*,3.4,-5.5%,4.3%
C=Cc1ccc(CN2C(=O)c3ccccc3Sc3ccc(C(=O)OCc4ccco4)cc32)cc1,x,x,19.9,-18.6%,-8.3%[46.1 µM]
CCN(c1ccccc1)S(=O)(=O)c1ccc(C(=O)N2CCN(c3ccccc3)CC2)cc1,u,u,4.6,-21.9%,7.94µM*
O=C1C(=O)N(C(CCc2ccccc2)c2nnnn2Cc2ccccc2)c2ccccc21 (centres undefined),x,x,38.0,x,x
COc1ccc(CCN2C(=O)CSC2c2ccc(OC)c(OC)c2)cc1OC (centres undefined),x,-29.5%,1.8,-29.5%,x
CN(C)C(=O)c1ccc(Nc2nc(-c3cccs3)nc3ccccc23)cc1,u,2.82µM*,u,-9.1%,u
CN(c1cc2c(c3c1ccn3C)C1CCC2O1)C(C)(C)C (centres undefined),x,x,x,x,3.53µM*
COc1ccc(OC)c(-c2c3cc(O)c(=O)cc-3oc3cc(O)c(O)cc23)c1,20.6µM*,-11.5%,x,-26.4%,u
COc1ccc(CCNC(=O)c2ccc3c(c2)N(Cc2cccc(Cl)c2)C(=O)CS3)cc1OC,u,x,-61.1*,-20.7%,u
O=C(/C=C/c1ccccc1)N1CCN(S(=O)(=O)c2ccc(F)cc2)CC1,u,12.4%,-11.8,-18.5%,5.4%
O=C(NCc1ccco1)c1ccc2c(c1)N(Cc1ccc(Cl)cc1)CCS2,u,10µM*,u,-16.5%,u

# Screens as filed in PubChem.
